# Measurements: paper PMC7862700, “An all-to-all approach to the identification of sequence-specific readers for epigenetic DNA modifications on cytosine”
# Key:
# Experiment in all cases: DAPPL (digital affinity profiling via proximity ligation, sequencing); 10 mM Tris-HCl pH 7.5, 50 mM NaCl, 1 mM DTT, 4% glycerol, room temperature, 30 min; GST-TFs on glutathione beads, 16-mer random dsDNA library, 0.1% formaldehyde crosslink after washing; high values mean tight binding
# Conditions in all cases: protein: recombinant; tags: N-terminal GST; dsDNA, one strand shown
# FLI1 = biological target: T1, FLI1 (Homo sapiens, UniProt Q01543 1-452)
# T1 sequence: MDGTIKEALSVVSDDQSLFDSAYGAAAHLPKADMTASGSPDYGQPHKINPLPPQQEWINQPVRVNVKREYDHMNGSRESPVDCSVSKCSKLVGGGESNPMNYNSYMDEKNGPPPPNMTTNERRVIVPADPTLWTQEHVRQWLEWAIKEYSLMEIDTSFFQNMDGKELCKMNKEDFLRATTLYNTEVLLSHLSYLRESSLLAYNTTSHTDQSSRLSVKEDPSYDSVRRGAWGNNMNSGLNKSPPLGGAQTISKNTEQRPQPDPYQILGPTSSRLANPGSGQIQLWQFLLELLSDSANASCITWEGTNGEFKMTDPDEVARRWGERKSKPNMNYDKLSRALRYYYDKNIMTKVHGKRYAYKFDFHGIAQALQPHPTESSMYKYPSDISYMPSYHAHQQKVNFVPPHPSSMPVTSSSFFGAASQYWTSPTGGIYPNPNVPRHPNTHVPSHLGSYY
# Procedure, shortened: (§1)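 Yeast served to express human transcription factors as GST fusions, which were then captured on glutathione beads and labelled with DNA barcodes. Pooled with a tag-only sample, they were incubated with 200 nmole of a 16-mer random double-stranded DNA library for 30 min at room temperature in Tris/NaCl/DTT/glycerol buffer, washed, crosslinked with 0.1% formaldehyde, ligated by proximity, amplified by PCR and sequenced. Dividing each hexamer's read frequency for a factor by its frequency for the tag-only sample gives the binding signal.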
# ELF1 = ELF1 (Homo sapiens, UniProt P32519 1-619)
# Procedure, shortened: as §1
# EHF = biological target: T2, EHF (Homo sapiens, UniProt Q9NZC4 1-300)
# T2 sequence: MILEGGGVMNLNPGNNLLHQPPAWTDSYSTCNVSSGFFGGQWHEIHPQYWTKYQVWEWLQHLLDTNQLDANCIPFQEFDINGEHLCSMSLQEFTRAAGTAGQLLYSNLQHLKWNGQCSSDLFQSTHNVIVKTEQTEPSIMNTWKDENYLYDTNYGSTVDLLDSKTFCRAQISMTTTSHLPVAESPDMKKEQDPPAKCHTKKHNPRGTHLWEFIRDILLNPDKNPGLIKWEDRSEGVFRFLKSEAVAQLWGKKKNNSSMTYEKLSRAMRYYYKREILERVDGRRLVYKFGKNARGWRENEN
# Procedure, shortened: as §1
# ELK3 = biological target: T3, ELK3 (Homo sapiens, UniProt P41970 1-407)
# T3 sequence: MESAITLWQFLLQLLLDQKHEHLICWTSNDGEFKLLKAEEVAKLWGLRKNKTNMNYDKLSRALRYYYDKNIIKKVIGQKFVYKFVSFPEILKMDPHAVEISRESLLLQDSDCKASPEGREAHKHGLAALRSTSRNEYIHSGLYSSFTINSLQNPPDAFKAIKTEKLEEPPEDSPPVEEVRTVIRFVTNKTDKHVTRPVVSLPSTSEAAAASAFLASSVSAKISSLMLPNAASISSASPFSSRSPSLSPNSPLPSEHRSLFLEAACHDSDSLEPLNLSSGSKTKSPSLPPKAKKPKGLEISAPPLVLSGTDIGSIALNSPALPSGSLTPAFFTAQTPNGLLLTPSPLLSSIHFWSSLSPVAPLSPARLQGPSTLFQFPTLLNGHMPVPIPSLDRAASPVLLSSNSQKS
# Procedure, shortened: as §1
# SPIC = biological target: T4, SPIC (Homo sapiens, UniProt Q8N5J4 1-248)
# T4 sequence: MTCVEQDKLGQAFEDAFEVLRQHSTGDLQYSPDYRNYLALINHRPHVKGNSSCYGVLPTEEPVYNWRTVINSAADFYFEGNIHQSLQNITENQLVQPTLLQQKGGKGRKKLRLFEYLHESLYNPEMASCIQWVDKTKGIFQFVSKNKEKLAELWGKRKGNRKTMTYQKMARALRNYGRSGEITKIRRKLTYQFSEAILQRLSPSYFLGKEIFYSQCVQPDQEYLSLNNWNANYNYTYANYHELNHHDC
# Procedure, shortened: as §1
# ELF4 = ELF4 (Homo sapiens, UniProt Q99607 1-663)
# Procedure, shortened: as §1
# ELK4 = biological target: T5, ELK4 (Homo sapiens, UniProt P28324-2 1-405)
# T5 sequence: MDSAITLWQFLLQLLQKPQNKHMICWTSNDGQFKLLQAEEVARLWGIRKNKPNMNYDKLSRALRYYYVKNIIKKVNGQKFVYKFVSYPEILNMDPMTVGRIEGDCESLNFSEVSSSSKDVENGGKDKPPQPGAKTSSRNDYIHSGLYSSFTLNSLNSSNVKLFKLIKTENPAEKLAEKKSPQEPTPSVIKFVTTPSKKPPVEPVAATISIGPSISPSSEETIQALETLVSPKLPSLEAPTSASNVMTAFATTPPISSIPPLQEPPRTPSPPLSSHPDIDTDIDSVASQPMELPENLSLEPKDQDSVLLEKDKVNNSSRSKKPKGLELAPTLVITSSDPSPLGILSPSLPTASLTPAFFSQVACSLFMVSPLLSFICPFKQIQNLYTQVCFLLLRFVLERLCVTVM
# Procedure, shortened: as §1
# ETV2 = biological target: T6, ETV2 (Homo sapiens, UniProt O00321 1-342)
# T6 sequence: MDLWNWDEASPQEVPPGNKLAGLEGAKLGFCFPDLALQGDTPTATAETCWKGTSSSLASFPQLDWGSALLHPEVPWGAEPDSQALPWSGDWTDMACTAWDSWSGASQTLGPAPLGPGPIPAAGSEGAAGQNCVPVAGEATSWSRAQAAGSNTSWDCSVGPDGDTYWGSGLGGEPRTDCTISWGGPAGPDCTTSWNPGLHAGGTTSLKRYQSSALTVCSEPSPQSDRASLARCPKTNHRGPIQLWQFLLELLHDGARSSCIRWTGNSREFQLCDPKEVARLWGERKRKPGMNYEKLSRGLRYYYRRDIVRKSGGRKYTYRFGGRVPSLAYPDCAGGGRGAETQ
# Procedure, shortened: as §1
# ELF3 = biological target: T7, ELF3 (Homo sapiens, UniProt P78545 1-371)
# T7 sequence: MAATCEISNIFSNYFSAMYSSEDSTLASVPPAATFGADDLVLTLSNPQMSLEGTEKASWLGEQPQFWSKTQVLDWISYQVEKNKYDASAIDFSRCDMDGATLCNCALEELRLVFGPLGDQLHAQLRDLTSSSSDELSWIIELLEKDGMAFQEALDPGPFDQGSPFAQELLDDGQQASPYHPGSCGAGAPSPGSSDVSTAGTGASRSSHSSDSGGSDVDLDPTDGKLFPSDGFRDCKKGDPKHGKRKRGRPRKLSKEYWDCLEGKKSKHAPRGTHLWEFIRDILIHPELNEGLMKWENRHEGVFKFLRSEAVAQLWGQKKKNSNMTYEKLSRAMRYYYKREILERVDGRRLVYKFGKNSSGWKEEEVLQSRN
# Procedure, shortened: as §1
# ETV1 = ETV1 (Homo sapiens, UniProt P50549 1-477)
# Procedure, shortened: as §1
# ERF = biological target: T8, ERF (Homo sapiens, UniProt P50548 1-548)
# T8 sequence: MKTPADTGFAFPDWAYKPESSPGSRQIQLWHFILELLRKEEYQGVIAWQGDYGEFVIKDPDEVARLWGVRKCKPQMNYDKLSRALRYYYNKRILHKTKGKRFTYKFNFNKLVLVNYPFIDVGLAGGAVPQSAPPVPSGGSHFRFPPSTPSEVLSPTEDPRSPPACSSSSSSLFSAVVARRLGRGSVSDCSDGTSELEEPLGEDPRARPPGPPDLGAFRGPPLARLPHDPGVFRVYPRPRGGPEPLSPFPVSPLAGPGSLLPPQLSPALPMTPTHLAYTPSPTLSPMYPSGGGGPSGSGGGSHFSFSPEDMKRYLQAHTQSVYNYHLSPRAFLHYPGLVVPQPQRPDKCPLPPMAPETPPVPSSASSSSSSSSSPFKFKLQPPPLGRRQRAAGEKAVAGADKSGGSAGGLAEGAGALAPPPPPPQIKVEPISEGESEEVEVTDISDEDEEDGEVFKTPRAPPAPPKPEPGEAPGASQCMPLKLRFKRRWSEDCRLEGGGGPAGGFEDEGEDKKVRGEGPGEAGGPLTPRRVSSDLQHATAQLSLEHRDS
# Procedure, shortened: as §1
# ETV3L = biological target: T9, ETV3L (Homo sapiens, UniProt Q6ZN32 1-361)
# T9 sequence: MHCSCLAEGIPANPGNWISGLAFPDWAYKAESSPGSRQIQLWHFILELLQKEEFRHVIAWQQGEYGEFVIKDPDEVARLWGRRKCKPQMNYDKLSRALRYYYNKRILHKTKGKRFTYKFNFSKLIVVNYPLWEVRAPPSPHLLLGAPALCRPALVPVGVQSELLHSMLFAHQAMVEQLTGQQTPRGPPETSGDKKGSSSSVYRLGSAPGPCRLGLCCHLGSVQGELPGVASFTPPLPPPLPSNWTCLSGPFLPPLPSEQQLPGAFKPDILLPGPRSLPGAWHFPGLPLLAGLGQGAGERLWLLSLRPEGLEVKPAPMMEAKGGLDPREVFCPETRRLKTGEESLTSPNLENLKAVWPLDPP
# Procedure, shortened: as §1
# ETS2 = biological target: T10, ETS2 (Homo sapiens, UniProt P15036 1-469)
# T10 sequence: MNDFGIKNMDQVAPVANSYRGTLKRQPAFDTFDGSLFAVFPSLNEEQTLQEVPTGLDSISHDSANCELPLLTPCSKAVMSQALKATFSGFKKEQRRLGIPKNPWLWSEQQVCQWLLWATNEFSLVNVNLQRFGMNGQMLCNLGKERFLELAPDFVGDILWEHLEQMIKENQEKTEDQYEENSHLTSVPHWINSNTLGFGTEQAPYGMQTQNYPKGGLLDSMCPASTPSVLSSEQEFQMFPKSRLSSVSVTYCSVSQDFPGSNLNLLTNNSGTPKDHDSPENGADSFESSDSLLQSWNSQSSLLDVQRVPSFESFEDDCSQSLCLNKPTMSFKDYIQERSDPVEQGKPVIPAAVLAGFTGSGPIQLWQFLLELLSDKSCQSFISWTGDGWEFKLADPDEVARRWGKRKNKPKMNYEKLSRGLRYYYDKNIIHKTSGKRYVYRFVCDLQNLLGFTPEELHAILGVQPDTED
# Procedure, shortened: as §1
# ETV7 = biological target: T11, ETV7 (Homo sapiens, UniProt Q9Y603 1-341)
# T11 sequence: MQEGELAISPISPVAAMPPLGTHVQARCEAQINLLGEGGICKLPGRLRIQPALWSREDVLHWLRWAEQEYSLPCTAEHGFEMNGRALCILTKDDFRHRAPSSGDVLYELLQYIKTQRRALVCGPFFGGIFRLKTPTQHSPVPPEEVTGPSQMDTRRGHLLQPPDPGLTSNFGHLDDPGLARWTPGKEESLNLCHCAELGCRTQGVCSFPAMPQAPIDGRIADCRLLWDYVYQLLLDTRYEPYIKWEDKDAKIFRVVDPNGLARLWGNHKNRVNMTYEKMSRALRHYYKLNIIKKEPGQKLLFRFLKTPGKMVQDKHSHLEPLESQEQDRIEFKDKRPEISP
# Procedure, shortened: as §1
# ETV3 = biological target: T12, ETV3 (Homo sapiens, UniProt P41162-2 1-143)
# T12 sequence: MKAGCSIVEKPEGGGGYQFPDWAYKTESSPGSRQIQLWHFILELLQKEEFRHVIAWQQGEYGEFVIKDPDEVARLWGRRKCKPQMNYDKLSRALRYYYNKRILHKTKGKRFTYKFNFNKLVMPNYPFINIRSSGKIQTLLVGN
# Procedure, shortened: as §1
# ETV6 = ETV6 (Homo sapiens, UniProt P41212 1-452)
# Procedure, shortened: as §1
# ETV6, sequence (P41212 whole entry): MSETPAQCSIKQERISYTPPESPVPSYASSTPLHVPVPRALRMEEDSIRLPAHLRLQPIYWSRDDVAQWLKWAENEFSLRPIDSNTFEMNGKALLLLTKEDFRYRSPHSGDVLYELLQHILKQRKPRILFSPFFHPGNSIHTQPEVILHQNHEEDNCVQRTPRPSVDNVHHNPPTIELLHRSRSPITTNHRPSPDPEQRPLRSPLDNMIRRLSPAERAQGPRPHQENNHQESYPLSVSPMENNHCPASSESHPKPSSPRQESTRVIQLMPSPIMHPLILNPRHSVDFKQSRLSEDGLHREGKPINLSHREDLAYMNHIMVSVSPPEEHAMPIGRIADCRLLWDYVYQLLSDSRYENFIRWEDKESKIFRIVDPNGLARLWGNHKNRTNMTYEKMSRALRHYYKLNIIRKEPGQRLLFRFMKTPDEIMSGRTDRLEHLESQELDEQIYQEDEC
# ELF4, sequence (Q99607 whole entry): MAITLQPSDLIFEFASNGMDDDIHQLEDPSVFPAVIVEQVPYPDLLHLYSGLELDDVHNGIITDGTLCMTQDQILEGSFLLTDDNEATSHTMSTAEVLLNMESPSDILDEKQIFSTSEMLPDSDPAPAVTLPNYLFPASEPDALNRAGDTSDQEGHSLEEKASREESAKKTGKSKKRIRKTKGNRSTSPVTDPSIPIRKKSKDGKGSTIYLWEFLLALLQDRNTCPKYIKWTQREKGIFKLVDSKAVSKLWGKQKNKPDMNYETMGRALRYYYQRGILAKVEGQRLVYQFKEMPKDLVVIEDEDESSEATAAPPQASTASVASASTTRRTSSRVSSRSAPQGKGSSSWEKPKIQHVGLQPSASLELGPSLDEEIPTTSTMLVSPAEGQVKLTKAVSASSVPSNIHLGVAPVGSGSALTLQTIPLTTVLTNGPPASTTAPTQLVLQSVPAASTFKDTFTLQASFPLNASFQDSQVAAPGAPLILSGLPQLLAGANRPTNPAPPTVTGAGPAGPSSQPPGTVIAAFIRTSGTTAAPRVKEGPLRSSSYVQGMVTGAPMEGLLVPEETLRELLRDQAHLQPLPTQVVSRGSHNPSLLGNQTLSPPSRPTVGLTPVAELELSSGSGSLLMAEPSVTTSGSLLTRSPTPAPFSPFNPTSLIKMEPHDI
# ETV1, sequence (P50549 whole entry): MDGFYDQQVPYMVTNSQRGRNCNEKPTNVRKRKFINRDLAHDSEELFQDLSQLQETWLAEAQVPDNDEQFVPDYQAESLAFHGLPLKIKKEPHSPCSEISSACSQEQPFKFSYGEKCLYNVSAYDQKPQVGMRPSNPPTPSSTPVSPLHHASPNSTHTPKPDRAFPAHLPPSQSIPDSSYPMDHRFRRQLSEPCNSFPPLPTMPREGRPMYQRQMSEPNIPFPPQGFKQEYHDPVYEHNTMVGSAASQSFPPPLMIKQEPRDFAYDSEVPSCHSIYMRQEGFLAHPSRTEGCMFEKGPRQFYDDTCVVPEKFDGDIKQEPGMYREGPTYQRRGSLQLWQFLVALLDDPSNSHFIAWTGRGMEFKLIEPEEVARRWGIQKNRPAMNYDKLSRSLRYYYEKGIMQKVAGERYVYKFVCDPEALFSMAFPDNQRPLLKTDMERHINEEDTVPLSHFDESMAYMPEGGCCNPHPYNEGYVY
# ELF1, sequence (P32519 whole entry): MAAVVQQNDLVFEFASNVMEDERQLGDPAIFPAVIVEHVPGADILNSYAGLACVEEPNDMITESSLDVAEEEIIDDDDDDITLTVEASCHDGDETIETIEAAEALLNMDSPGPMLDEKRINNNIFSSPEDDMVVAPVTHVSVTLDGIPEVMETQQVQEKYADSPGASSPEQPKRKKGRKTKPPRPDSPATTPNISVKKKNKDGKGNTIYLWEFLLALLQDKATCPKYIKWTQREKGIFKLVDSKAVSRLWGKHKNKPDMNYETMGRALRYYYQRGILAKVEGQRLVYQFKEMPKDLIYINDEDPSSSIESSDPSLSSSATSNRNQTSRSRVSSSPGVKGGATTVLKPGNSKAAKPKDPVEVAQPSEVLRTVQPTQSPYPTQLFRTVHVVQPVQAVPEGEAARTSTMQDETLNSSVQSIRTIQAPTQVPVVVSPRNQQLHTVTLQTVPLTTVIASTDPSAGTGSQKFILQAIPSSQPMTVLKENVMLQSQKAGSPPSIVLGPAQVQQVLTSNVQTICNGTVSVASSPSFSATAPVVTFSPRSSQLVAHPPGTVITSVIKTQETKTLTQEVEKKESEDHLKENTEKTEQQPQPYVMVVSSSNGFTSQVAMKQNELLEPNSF
sequence,measurement,setting,value
AGCTAG,binding signal,FLI1,"1.05 fold enrichment (6-mer frequency, TF over GST control)"
same,binding signal,ELF1,"1.06 fold enrichment (6-mer frequency, TF over GST control)"
same,binding signal,EHF,"1.02 fold enrichment (6-mer frequency, TF over GST control)"
same,binding signal,ELK3,"1 fold enrichment (6-mer frequency, TF over GST control)"
same,binding signal,SPIC,"1.08 fold enrichment (6-mer frequency, TF over GST control)"
same,binding signal,ELF4,"1.05 fold enrichment (6-mer frequency, TF over GST control)"
same,binding signal,ELK4,"1.01 fold enrichment (6-mer frequency, TF over GST control)"
same,binding signal,ETV2,"1.12 fold enrichment (6-mer frequency, TF over GST control)"
same,binding signal,ELF3,"1.1 fold enrichment (6-mer frequency, TF over GST control)"
same,binding signal,ETV1,"1.05 fold enrichment (6-mer frequency, TF over GST control)"
same,binding signal,ERF,"1.08 fold enrichment (6-mer frequency, TF over GST control)"
same,binding signal,ETV3L,"1.11 fold enrichment (6-mer frequency, TF over GST control)"
same,binding signal,ETS2,"1.07 fold enrichment (6-mer frequency, TF over GST control)"
same,binding signal,ETV7,"1.17 fold enrichment (6-mer frequency, TF over GST control)"
same,binding signal,ETV3,"1.01 fold enrichment (6-mer frequency, TF over GST control)"
same,binding signal,ETV6,"1.03 fold enrichment (6-mer frequency, TF over GST control)"
